This is an account of results in PubChem BioAssay AID651593 (National Center for Advancing Translational Sciences (NCATS), 2012).

Several values for one entry are separate records, joined by “and”; a condition that tells them apart may be missing. Identical values can stand only once. About 860 (78%) of roughly 1,100 compounds were called active. About 19% were inconclusive and are not listed. So high a share suggests a set chosen from earlier hits. Some of the results follow. Values without a mark were called inactive. Calls come from the whole dose curve; as a rule, active = well fitted activation curve with a large enough effect; inconclusive = small, poorly fitted or top-dose-only effect; inactive = flat fitted curve, though single readings scatter.
Potency is the fitted concentration of half-maximal effect.

This test can be described thus: qHTS of Nrf2 Activators: Hit Validation in Primary Assay. For activation: 0% is about no effect. Note: nearly all actives have a fitted effect of over 70% in size. The settings on record: Nrf2/ARE reporter cell assay; Potency: activation; series mostly up to 46.1 µM; activation: at the top concentration. Summed up: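 AREc32 cells stably carrying an ARE-driven firefly luciferase, plated overnight, then exposed 24 h at 37 °C to compounds at several concentrations. ARE activation read as luminescence with Steady-Glo after 30 min at room temperature.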
For the compound `Cc1cc(C)cc(OC(=O)CS(=O)c2ccc(C(F)(F)F)cc2[N+](=O)[O-])c1` (stereo not drawn), the Potency was 18.4 µM (active). For the compound `O=C(/C=C/c1ccc(-c2ccccc2[N+](=O)[O-])o1)c1ccccc1`, the Potency is 3.66 µM (active). Same read-out and setting: the same measure for `Fc1ccc2nncc(SCc3ccccc3Cl)c2c1`: 2.06 µM (active); for `c1cncc(-c2nc(NCc3ccco3)c3ccccc3n2)c1`: 5.17 µM (active). Take `O=C(c1ccc(S(=O)(=O)Cc2cc(F)ccc2F)c([N+](=O)[O-])c1)N1CCCC1`: the Potency was 7.31 µM (active). Consider `c1ccc(-c2cnc(-c3ccccc3)nn2)cc1`, for which the Potency is 13 µM (active).

Consider `O=C1c2ccccc2C(=O)c2c(Nc3ccc(CCO)cc3)ccc(O)c21`, for which the Potency is 2.31 µM (active). Take `COC(=O)C1=C(C)N(C)C(=O)/C1=C\c1ccco1`: the Potency was 2.06 µM (active). For `CC(=O)c1sc2nc(-c3cccs3)cc(C(F)(F)F)c2c1N`, the Potency is 2.59 µM (active). On the same count and under the same terms, under `N#C/C(=C\c1ccccc1)c1ccccn1` stands 13 µM (active). `COCCNC(=O)c1ccc(-n2c(-c3ccccc3)cc3c2CCC(C)C3)cc1` (stereo not drawn): the Potency was 16.4 µM (active). In the case of `O=C(CC(=O)c1ccccn1)c1ccccc1`, the Potency was 3.66 µM (active). For `C=C1C2=C(C(=O)N1OC)[C@@H](O)[C@@](C)(O)[C@@H](CCCCC)O2`, the Potency was 23.1 µM (active). The same measure, in the same setting: the same measure for `Cc1ccccc1C(=O)Nc1nc2c(C)csc2c(=O)s1`: 2.91 µM (active); for `Nc1ccc(S(=O)(=O)Nc2nccc(/C=C/c3cccc(Br)c3)n2)cc1`: 3.26 µM (active); for `O=C(Nc1ccccn1)c1csc2c1CCCC2`: 5.8 µM (active).

With `COc1ccccc1Cc1c(-c2ccco2)nc2c3ccccc3ccn12`, the Potency was 7.31 µM (active). Consider `CC1Oc2ccccc2OC1C(=O)Nc1ccccn1` (stereo not drawn), for which the Potency was 2.91 µM (active). Turning to `O=C(Nc1ccccc1C(=O)N/N=C/c1ccco1)c1ccc(F)cc1`, the Potency was 2.31 µM (active). On to `Cc1ccc(/C=C/C(=O)Nc2ccc([N+](=O)[O-])c(NC(=O)/C=C/c3ccc(C)o3)c2)o1`, for which the Potency was 8.2 µM (active).

Consider `O=C(NC(=S)Nc1nc(-c2ccccc2)cs1)c1cccs1`, for which the Potency was 3.66 µM (active).

Turning to `CCn1nc(C(=O)Nc2cccc3ccccc23)c(Cl)c1Cl`, the Potency was 18.4 µM (active).

As for `CCn1c(=NC(=O)c2ccco2)sc2cccc(F)c21`, the Potency was 1.3 µM (active). Regarding `O=C(N/N=C/c1ccc(-c2cccc([N+](=O)[O-])c2)o1)c1cccs1`, the Potency was 2.06 µM (active). With `O=C(N=Nc1c(O)[nH]c2ccccc12)c1ccco1`, the Potency was 2.31 µM (active). For the compound `CC(C)Oc1ccccc1/C=N/Nc1ccccc1[N+](=O)[O-]`, the Potency is 3.26 µM (active). As for `CC(=O)N(/N=C1\Sc2ccccc2C1=O)c1ccccc1`, the Potency was 20.6 µM (active).

`O=[N+]([O-])c1cccc(N2Cc3ccccc3C2)c1`: the Potency is 20.6 µM (active). As for `COc1cc(OC)c(OC)cc1/C=C1/Cc2ccccc2C1=O`, the Potency was 8.2 µM (active). Consider `Cn1c(N)c(C(=O)COC(=O)c2nc(Cl)ccc2Cl)c(=O)n(C)c1=O`, for which the Potency was 1.46 µM (active).

Take `COc1cc(NC(=S)Nc2ccccn2)c(OC)cc1Cl`: the Potency was 5.17 µM (active). As to `C=CCc1cccc(C=Nc2cc(Br)ccc2O)c1O`, the Potency is 3.26 µM (active). For `CCCn1c(-c2cccs2)nc2nc3ccccc3nc21`, the Potency was 1.84 µM (active).

In the case of `COc1ncccc1-c1cc2nc(NCCNC(C)=O)n(C)c(=O)c2s1`, the Potency is 2.59 µM (active). As to `COc1ccc(OC)c(C=C2CCc3ccccc3C2=O)c1`, the Potency is 2.91 µM (active).

In the case of `O=C(c1ccco1)c1cn(CC(=O)N2CCCc3ccccc32)c2ccccc12`, the “activation” value was 7.56%. Take `O=C(Nc1cccc(/C=C/c2ccccn2)c1)c1ccc(-n2cncn2)cc1`: the “activation” value was 10.1%. As to `COC(=O)c1ccccc1NC(=O)c1cccs1`, the Potency is 14.6 µM (active). Take `N=c1oc2ccccc2cc1-c1nc(-c2ccccc2)cs1`: the Potency is 3.66 µM (active).

As to `CCOC(=O)C(=Cc1ccccc1OC)C(=O)OCC`, the Potency was 16.4 µM (active).

For the compound `S=c1[nH]nc(-c2ccco2)n1/N=C/c1cccc(Cl)c1Cl`, the Potency was 10.3 µM (active).

Take `Cc1c(=O)n(OCc2ccccc2)c2ccccc2[n+]1[O-]`: the Potency is 3.26 µM (active). On the same count and under the same terms, under `COc1cccc(/C=C2/CCC(CN(C)C)C2=O)c1` (stereo not drawn) stands 3.66 µM (active); under `Cc1ncc(N=Nc2ccccc2)c(-c2ccccc2)n1`, 3.66 µM (active); under `Cc1ccc([N+](=O)[O-])cc1NC(=O)c1ccc(C(C)(C)C)cc1`, 4.61 µM (active).

Consider `[O-][n+]1onc2c1CCc1c-2nn(-c2ccccc2Cl)[n+]1[O-]`, for which the Potency is 0.92 µM (active). Take `Cc1ccc2nc(N(CCN(C)C)C(=O)/C=C/c3cccs3)sc2c1`: the Potency is 4.61 µM (active). As to `Cc1cc(N2CCOCC2)n2nc(-c3cccc(F)c3)cc2n1`, the Potency is 1.46 µM (active). Turning to `Cc1csc(NC(=O)/C=C/c2ccco2)n1`, the Potency is 4.11 µM (active). For the compound `Cc1cccc(C)c1NC(=S)NC(=O)c1cccc(Cl)c1`, the Potency is 3.26 µM (active). Take `Oc1ccccc1C1CC(c2cccs2)=NC(c2ccc(Cl)cc2)N1` (stereo not drawn): the Potency was 13 µM (active). For `Cc1nn2c(-c3ccccc3)nnc2c2ccccc12`, the Potency is 4.11 µM (active). With `CC(=O)c1sc(Nc2ccccc2)nc1C`, the Potency was 18.4 µM (active). As to `O=C(CCS(=O)(=O)c1ccccc1)Nc1nc2c(s1)COc1ccccc1-2`, the Potency is 6.51 µM (active). `Nc1nc(-c2ccccc2)cc(-c2ccccc2O)n1`: the Potency was 4.11 µM (active). Consider `O=C1/C(=C\c2ccc(Cl)cc2)CCC1CNc1ccc(Cl)cc1` (stereo not drawn), for which the Potency is 3.66 µM (active).

With `Clc1ccc(/C=N/Nc2nnc(Cl)c3ccccc23)cc1`, the Potency is 2.31 µM (active). The same measure, in the same setting: under `O=C(COCc1cc(-c2cccs2)on1)Nc1cc(Cl)ccc1O` stands 2.31 µM (active).

Consider `COc1ccc(-c2nnc3c4ccccc4c(C)nn23)cc1`, for which the Potency is 3.66 µM (active). Turning to `Cc1ccccc1NC(=O)/C(C#N)=C\c1ccsc1`, the Potency is 3.66 µM (active). For `O=C1C(Cl)=C(N2CCN(c3ccccc3[N+](=O)[O-])CC2)C(=O)c2ccccc21`, the Potency was 3.66 µM (active). For `CS(=O)(=O)c1nc(S(=O)(=O)c2ccc(Cl)cc2)c(N2CCN(CCO)CC2)s1`, the Potency is 8.2 µM (active).

Take `O=C(Nc1ccccc1F)c1ccc(-c2cccc([N+](=O)[O-])c2)o1`: the Potency was 2.31 µM (active).

For the compound `O=C(Nc1nc2c(Cl)cccc2s1)c1ccc([N+](=O)[O-])o1`, the Potency is 3.66 µM (active). For `O=c1oc2ccccc2cc1-c1nc2c(s1)CCc1ccccc1-2`, the Potency is 3.26 µM (active). Same read-out and setting: the same measure for `O=C(CCS(=O)(=O)c1ccccc1)Nc1nc(-c2ccccn2)cs1`: 18.4 µM (active); for `COc1ccc(Br)cc1/C=N/Nc1ccccn1`: 2.59 µM (active). For the compound `CCn1c(/C=C/c2ccccc2)nc2ccccc2c1=O`, the Potency was 4.11 µM (active). As to `CN1C2CCC1/C(=C\c1ccccc1)C(=O)/C2=C\c1ccccc1`, the Potency was 2.91 µM (active).

As to `Cc1csc(NC(=S)NC(=O)c2ccccc2)n1`, the Potency is 11.6 µM (active). As for `O=C(/C=C/c1ccco1)Nc1cccc2cccnc12`, the Potency is 0.82 µM (active). In the case of `Clc1cc(Cl)cc(Nc2ncnc(-n3cccc3)n2)c1`, the Potency was 2.59 µM (active). With `CNc1ccc(-c2nc(-c3ccco3)no2)cc1[N+](=O)[O-]`, the Potency is 1.84 µM (active). For `CC(=O)Cn1nnc2sc(-c3ccccc3)cc2c1=O`, the Potency was 2.06 µM (active) and 5.8 µM (active). Consider `CNc1ccc(Br)cc(C(=O)/C=C/c2cccc(Cl)c2Cl)c1=O`, for which the Potency is 1.84 µM (active). `FC(F)(F)c1ccccc1Cc1c(-c2ccccc2)nc2c3ccccc3ccn12`: the Potency is 14.6 µM (active). Turning to `CC(/C=N/NC(=O)Cc1cccn1C)=C\c1ccco1`, the Potency is 1.46 µM (active). On the same count and under the same terms, under `CCc1c(C)sc(NC(=O)c2ccco2)c1C#N` stands 7.31 µM (active); under `FC(F)(F)c1cc(-c2cccs2)nc(NCc2ccco2)n1`, 4.61 µM (active). With `O=C(CCN1C(=O)c2cccc3cccc(c23)C1=O)Nc1ccon1`, the Potency is 4.61 µM (active). With `O=C(NC(=S)Nc1cnc2ccccc2c1)c1ccccc1`, the Potency is 2.59 µM (active). Same read-out and setting: the same measure for `COc1cccc(C(=O)Nc2cc(Cl)c(O)c(Cl)c2)c1`: 5.17 µM (active). As for `CCOc1ccc(Br)cc1-c1noc(-c2cccs2)n1`, the Potency is 2.31 µM (active). Regarding `O=c1c2ccccc2oc2cc(Br)ccc12`, the Potency was 2.59 µM (active).

For `N#C/C(=C(/O)c1ccco1)c1nc2ccccc2[nH]1`, the Potency is 2.59 µM (active). Take `Brc1cc2c(cc1/C=N/Nc1nc3ccccc3s1)OCO2`: the Potency was 2.31 µM (active). For `O=C(Nc1cc2nn(-c3ccccc3)nc2cc1Cl)c1ccco1`, the Potency is 1.64 µM (active). In the case of `Cc1cccc(NC(=O)Nc2ccc(Br)cc2)n1`, the Potency was 8.2 µM (active). As for `CCOc1ccccc1NC(=S)NC(=O)c1ccco1`, the Potency is 10.3 µM (active). The same measure, in the same setting: under `COc1ccccc1NC(=O)c1ccc(Cl)c(S(=O)(=O)NCc2ccco2)c1` stands 10.3 µM (active); under `COc1ccc(C2CC(c3cccs3)=Nc3ccccc3S2)cc1OC` (stereo not drawn), 20.6 µM (active); under `Cc1cccc(N=C2NC(=O)S/C2=C\c2ccco2)c1`, 3.26 µM (active). As to `CC(C)OC(=O)c1cn(-c2ccccc2)nc1-c1ccco1`, the Potency is 6.51 µM (active). `Cc1nc(-c2ccccn2)sc1C(=O)Nc1ccc(F)cc1`: the Potency is 2.31 µM (active). Turning to `Cc1sc(NC(=O)c2ccco2)c(CN2CCCCC2)c1C`, the “activation” value was 9.37%. In the case of `Cc1cc(NC(=O)C2CCCC2)nc2c1c(=O)oc1ccccc12`, the Potency is 2.31 µM (active). Same read-out and setting: under `COC(=O)c1c(NC(=O)/C=C/c2ccco2)sc2c1CCC2` stands 0.461 µM (active); under `C#CCOc1ccc(/C=C2\SC(=S)N(Cc3cccnc3)C2=O)cc1`, 4.61 µM (active). As to `COc1ccc([C@H]2Cc3cccc(O)c3C(=O)O2)cc1O`, the “activation” value was 4.39%. `O=C1Nc2ccccc2/C1=C/c1ccccc1Cl`: the Potency is 2.31 µM (active).

With `Cc1ccsc1-c1ccnc(-n2cccc2)n1`, the Potency is 11.6 µM (active). Consider `O=C(CCCCCCC(=O)Nc1ccccc1)NO`, for which the Potency was 2.31 µM (active). Take `CC(C)N1C/C(=C/c2cccnc2)C(=O)/C(=C/c2cccnc2)C1`: the Potency is 3.66 µM (active).
